Drawing on PubChem BioAssay (NCI), this text covers growth for twelve compounds.

Compounds without any hit were thinned out: in the full panel of roughly 83,000, 20% have a hit.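 Cells were grown in 96-well plates and exposed to the test compound at a single concentration for 48 hours; results are reported as percent growth, with values below 10 considered active.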 Activity calls are given as the source filed them.

The test system of this assay is HL-60(TB) leukemia. In words: NCI-60 one-dose screen, 48 h (100 = growth as untreated, 0 = no growth, -100 = all killed). The following applies: 10 µM unless noted.
For `COc1ccc(Nc2ncccc2NC(=O)c2cn(Cc3cccc(Oc4ccccc4)c3)nn2)cc1`, the growth is 95.9% (inactive). As for `O=C1C(Cl)=C(Nc2ccccc2)C(=O)C(Cl)=C1Nc1ccccc1`, the figure is 122% (inactive). Turning to `COc1cc(/C=N/NC(=O)c2ccc(C)nc2)cc(OC)c1OC`, the growth was 56% (inactive). As for `C=C(c1ccc(C(=O)NCCCn2ccnc2)cc1)c1cc2c(cc1C)C(C)(C)CCC2(C)C`, the figure is -47.5% (active); as for `COc1ccc(/C=C(\C(=O)NCc2cccnc2)S(=O)(=O)c2ccccc2)cc1OC`, 33% (inactive). In the case of `COc1ccc(OC)c(/C=C2\Oc3cc(O)ccc3C2=O)c1`, the growth was 95.7% (inactive). As for `COc1cc2c(cc1O)[C@@]1(C)[C@H](c3ccccc3Br)OC(=O)N1CC2`, the figure is 73.3% (inactive); as for `CC[C@@H](C(=O)[C@@H](C)[C@@H](O)[C@H](C)[C@@H]1O[C@@H]([C@@H](CC)C(=O)O)CC[C@@H]1C)C1O[C@]2(C=CC(=O)[C@]3(CC[C@@](C)([C@H]4CC[C@](O)(CC)[C@H](C)O4)O3)O2)[C@H](C)C[C@@H]1C` (some centres not stated), -32.7% (active).

Consider `CCN1CCN(CC(=O)N2c3cccc4cccc(c34)N(C(=O)CN3CCN(CC)CC3)C2c2cn(-c3ccccc3)nc2-c2cccc([N+](=O)[O-])c2)CC1`, for which the growth was -63.9% (active). Regarding `CCC(C)N(CCNc1cc(OC)cc2cccnc12)CCC(C)C` (configuration not stated), the growth was 81% (inactive). In the case of `COc1ccc2c(c1)C(C)Cc1c(Cl)ncnc1N2C` (configuration not stated) it was -0.632% (active).

Take `CC(=O)n1nc(C(=O)OC(C)(C)C)c2cc(F)c(F)cc21`: the growth is 103% (inactive).
